In PubChem BioAssay AID1159580 (chemical genetic matrix, 2015):
Hit rate of the full screen: of about 5,500 compounds, about 2,000 (36%) were called active. Not shown: some 18% with an inconclusive outcome. No stated cut-off is given here; in the data, active means normalized growth mostly below about 0.91 (no sharp cut-off); inconclusive means no clear call, values can overlap the other calls; inactive means mostly above about 0.92. The list shows a part of the results.

Assay: chemical genetic growth profiling, strain panel (AID 1159580);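 further: tested at 20 µM; growth read once vehicle control cultures reached saturation at 30 °C; 1 = growth at the plate median or of vehicle wells; lower values mean less growth of the strain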
Settings: S. cerevisiae deletion strains, growth OD
[1] = locus YDL101C, strain DUN1, hits give low values
[2] = locus YHR030C, strain SLT2, hits give low values
[3] = locus YJL187C, strain SWE1, hits give low values
[4] = locus YHR079C, strain IRE1, hits give low values
[5] = locus YJL095W, strain BCK1, hits give low values
[6] = locus YJR066W, strain TOR1, hits give low values
[7] = locus YLR113W, strain HOG1, hits give low values
[8] = locus YNL183C, strain NPR1, hits give low values
[9] = locus YOR231W, strain MKK1, hits give low values
[10] = locus YPL256C, strain CLN2, hits give low values

Measured: normalized growth

O=[N+]([O-])c1ccc(SC2=NCCN2)c(Cl)c1
inactive: locus YAL013W, strain DEP1, hits give low values 0.994 | locus YBR229C, strain ROT2, hits give low values 1 | [1] 0.987 | locus YDR150W, strain NUM1, hits give low values 0.985 | locus YEL061C, strain CIN8, hits give low values 0.978 | locus YGR078C, strain PAC10, hits give low values 0.987 | [2] 1.03 | locus YHR087W, strain rtc3, hits give low values 1.01 | [3] 0.98 | locus YJR043C, strain POL32, hits give low values 0.964 | locus YJR075W, strain HOC1, hits give low values 0.952 | locus YKL190W, strain CNB1, hits give low values 0.994 | locus YLR039C, strain RIC1, hits give low values 1 | locus YLR058C, strain SHM2 (second series), hits give low values 0.992 | locus YLR085C, strain ARP6, hits give low values 0.965 | locus YLR262C, strain YPT6, hits give low values 1 | locus YML094W, strain GIM5, hits give low values 0.972 | locus YMR219W, strain ESC1, hits give low values 0.977 | locus YMR263W, strain SAP30, hits give low values 1.01 | locus YNL153C, strain GIM3, hits give low values 1.02 | locus YNL298W, strain CLA4 (second series), hits give low values 1.03 | locus YNL322C, strain KRE1, hits give low values 0.984 | locus YNR030W, strain Alg12, hits give low values 0.995 | locus YOL006C, strain TOP1, hits give low values 1 | locus YPL055C, strain LGE1, hits give low values 1.03 | locus YPL241C, strain CIN2, hits give low values 0.985 | locus YPR135W, strain CTF4, hits give low values 1.09

CC(=O)Nc1ccc([N+](=O)[O-])cc1[N+](=O)[O-]
inactive: locus YBL105C, strain PKC1, hits give low values 0.925 | locus YBR135W, strain CKS1, hits give low values 0.911 | locus YBR136W, strain MEC1, hits give low values 0.922 | locus YBR160W, strain CDC28, hits give low values 0.918 | locus YDL017W, strain CDC7, hits give low values 0.927 | locus YDL028C, strain MPS1, hits give low values 0.924 | locus YDL108W, strain KIN28, hits give low values 0.912 | locus YDR052C, strain DBF4, hits give low values 0.931 | locus YDR226W, strain ADK1, hits give low values 0.911 | locus YFL009W, strain cdc4, hits give low values 0.899 | locus YFR003C, strain YPI1, hits give low values 0.926 | locus YFR028C, strain CDC14, hits give low values 0.9 | locus YIL147C, strain SLN1, hits give low values 0.927 | locus YJL128C, strain PBS2, hits give low values 0.878 | locus YJR016C, strain ILV3, hits give low values 0.924 | locus YNL006W, strain LST8, hits give low values 0.927 | locus YNL207W, strain RIO2, hits give low values 0.909 | locus YOR329C, strain SCD5, hits give low values 0.929 | locus YPL209C, strain IPL1, hits give low values 0.915 | locus YPR025C, strain CCL1, hits give low values 0.92 | locus YPR106W, strain ISR1, hits give low values 0.926 | locus YPR111W, strain DBF20, hits give low values 0.902 | strain NNK1, hits give low values 0.931
active: locus YAR019C, strain CDC15, hits give low values 0.619 | [1] 0.671 | locus YDL132W, strain cdc53, hits give low values 0.838 | locus YDL214C, strain PRR2, hits give low values 0.165 | locus YDR054C, strain cdc34, hits give low values 0.625 | locus YDR477W, strain SNF1, hits give low values 0.188 | locus YER123W, strain YCK3, hits give low values 0.114 | locus YER133W, strain GLC7, hits give low values 0.131 | locus YFL029C, strain CAK1, hits give low values 0.605 | locus YFR019W, strain FAB1, hits give low values 0.27 | locus YGR040W, strain KSS1, hits give low values 0.206 | locus YGR052W, strain FMP48, hits give low values 0.175 | locus YGR092W, strain DBF2, hits give low values 0.349 | [2] 0.123 | [4] 0.388 | locus YHR082C, strain KSP1, hits give low values 0.205 | locus YHR205W, strain SCH9, hits give low values 0.0559 | [5] 0.174 | locus YJL157C, strain FAR1, hits give low values 0.307 | locus YJR066W, strain TOR1 (second series), hits give low values 0.145 | [6] 0.152 | locus YKL048C, strain ELM1, hits give low values 0.707 | locus YKL067W, strain YNK1, hits give low values 0.284 | locus YKL101W, strain HSL1, hits give low values 0.534 | locus YKL193C, strain SDS22, hits give low values 0.753 | locus YKL203C, strain TOR2, hits give low values 0.213 | [7] 0.153 | locus YLR133W, strain CKI1, hits give low values 0.438 | locus YLR403W, strain SFP1, hits give low values 0.21 | locus YML070W, strain DAK1, hits give low values 0.202 | locus YMR205C, strain PFK2 (second series), hits give low values 0.511 | locus YMR277W, strain FCP1, hits give low values 0.668 | locus YNL020C, strain ARK1, hits give low values 0.558 | locus YNL161W, strain CBK1, hits give low values 0.722 | [8] 0.105 | locus YNL222W, strain SSU72, hits give low values 0.711 | locus YNL307C, strain MCK1 (second series), hits give low values 0.241 | locus YOL078W, strain AVO1, hits give low values 0.679 | locus YOL136C, strain PFK27, hits give low values 0.227 | locus YOR061W, strain CKA2, hits give low values 0.587 | locus YOR119C, strain RIO1, hits give low values 0.196 | [9] 0.396 | locus YPL031C, strain PHO85, hits give low values 0.213 | locus YPL153C, strain RAD53, hits give low values 0.271 | locus YPL204W, strain HRR25, hits give low values 0.276 | [10] 0.164 | strain TSCII, hits give low values 0.587

Nc1ccc([As](=O)(O)O)cc1
inactive: locus YAL021C, strain ccr4, hits give low values 1 | locus YAL026C, strain drs2, hits give low values 1.02 | locus YAL030W, strain snc1, hits give low values 1 | locus YBL061C, strain skt5, hits give low values 1.01 | locus YBR009C, strain hhf1, hits give low values 1.02 | locus YBR023C, strain chs3, hits give low values 1.02 | locus YBR171W, strain sec66, hits give low values 0.997 | locus YBR231C, strain swc5, hits give low values 1.01 | locus YBR279W, strain paf1, hits give low values 1 | locus YCL011C, strain gbp2, hits give low values 1 | locus YCL016C, strain dcc1, hits give low values 1.01 | locus YCL061C, strain MRC1, hits give low values 1 | locus YCL069W, strain vba3, hits give low values 1.01 | locus YCR088W, strain abp1, hits give low values 1.01 | locus YDL005C, strain med2, hits give low values 0.996 | locus YDL040C, strain nat1, hits give low values 1.01 | locus YDR001C, strain nth1, hits give low values 0.992 | locus YDR069C, strain doa4, hits give low values 1.01 | locus YDR137W, strain rgp1, hits give low values 0.994 | locus YDR159W, strain sac3, hits give low values 1.02 | locus YDR195W, strain ref2 0.993 | locus YDR297W, strain sur2, hits give low values 0.999 | locus YDR334W, strain swr1, hits give low values 1.01 | locus YDR335W, strain msn5, hits give low values 0.995 | locus YDR392W, strain spt3, hits give low values 1.01 | locus YEL003W, strain gim4, hits give low values 0.996 | locus YEL037C, strain rad23, hits give low values 0.997 | locus YEL061C, strain CIN8 (second series), hits give low values 0.997 | locus YER015W, strain faa2, hits give low values 0.999 | locus YER016W, strain bim1, hits give low values 1 | locus YER111C, strain swi4, hits give low values 1 | locus YER155C, strain BEM2 (second series), hits give low values 1.03 | locus YFR010W, strain ubp6, hits give low values 1 | locus YGL167C, strain pmr1, hits give low values 0.997 | locus YGL173C, strain kem1, hits give low values 1.01 | locus YGL227W, strain vid30, hits give low values 0.998 | locus YGL240W, strain doc1, hits give low values 1.01 | locus YGL253W, strain hxk2, hits give low values 1 | locus YHR013C, strain ard1, hits give low values 1.03 | locus YHR027C, strain rpn1, hits give low values 1 | [2] 1 | [4] 0.984 | locus YHR142W, strain chs7, hits give low values 1.02 | locus YJL092W, strain hpr5, hits give low values 1.01 | locus YJL095W, strain BCK1 (second series), hits give low values 1 | [5] 0.971 | locus YJL115W, strain asf1, hits give low values 1.01 | locus YJL129C, strain trk1, hits give low values 1 | locus YJL154C, strain vps35, hits give low values 1 | locus YJL164C, strain tpk1, hits give low values 1.01 | locus YJL166W, strain qcr8, hits give low values 0.998 | [3] 1 | [6] 0.966 | locus YKL160W, strain elf1, hits give low values 1 | locus YKR026C, strain gcn3, hits give low values 0.997 | locus YKR091W, strain srl3, hits give low values 1.01 | locus YLL001W, strain dnm1, hits give low values 1.01 | locus YLL026W, hits give low values 1.01 | locus YLL041C, strain sdh2, hits give low values 1.01 | locus YLR027C, strain aat2, hits give low values 1 | [7] 0.965 | locus YLR221C, strain rsa3, hits give low values 1.01 | locus YLR258W, strain gsy2, hits give low values 1.01 | locus YLR262C, strain YPT6 (second series), hits give low values 1 | locus YLR320W, strain mms22, hits give low values 0.999 | locus YLR342W, strain FKS1, hits give low values 1.01 | locus YLR357W, strain rsc2, hits give low values 1.01 | locus YLR370C, strain arc18, hits give low values 1 | locus YLR384C, strain iki3, hits give low values 1 | locus YML120C, strain ndi1, hits give low values 0.997 | locus YMR058W, strain fet3, hits give low values 1 | locus YMR125W, strain sto1, hits give low values 1 | locus YMR129W, hits give low values 1 | locus YMR205C, strain PFK2, hits give low values 1.04 | locus YMR231W, strain pep5, hits give low values 1 | locus YNL071W, strain lat1, hits give low values 1 | [8] 0.968 | locus YNL209W, strain ssb2, hits give low values 0.999 | locus YNL248C, strain rpa49, hits give low values 0.992 | locus YNL322C, strain KRE1 (second series), hits give low values 1.01 | locus YNR049C, strain mso1, hits give low values 1 | locus YOR001W, strain rrp6, hits give low values 1 | locus YOR070C, strain gyp1, hits give low values 1.01 | locus YOR080W, strain dia2, hits give low values 1.01 | locus YOR083W, strain WHI5, hits give low values 1 | locus YOR106W, strain vam3, hits give low values 1.03 | [9] 1.01 | locus YOR265W, strain rbl2, hits give low values 0.996 | locus YOR270C, strain vph1, hits give low values 1.06 | locus YOR290C, strain snf2, hits give low values 1 | locus YPL051W, strain arl3, hits give low values 1.01 | locus YPL078C, strain atp4, hits give low values 0.996 | locus YPL106C, strain sse1, hits give low values 0.996 | locus YPL240C, strain hsp82, hits give low values 1 | [10] 1.02
